# High-throughput results (PubChem BioAssay)
# The list is not random: actives were taken first. Their share in the collection is about 5%.
# CHT allo act – allosteric activators of human choline transporter CHT; actives 0.49% (n = 310,000); B-score at 10 µM; Q9GZV3; CHT-expressing cells, membrane potential dye, choline EC20; active compounds read high; LV-AA mutant CHT in HEK293 cells;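 active means initial fluorescence not abnormally high and integrated response B-score, plate-corrected, over 3 SD above library mean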
# Target sequence (Q9GZV3 whole entry, looked up): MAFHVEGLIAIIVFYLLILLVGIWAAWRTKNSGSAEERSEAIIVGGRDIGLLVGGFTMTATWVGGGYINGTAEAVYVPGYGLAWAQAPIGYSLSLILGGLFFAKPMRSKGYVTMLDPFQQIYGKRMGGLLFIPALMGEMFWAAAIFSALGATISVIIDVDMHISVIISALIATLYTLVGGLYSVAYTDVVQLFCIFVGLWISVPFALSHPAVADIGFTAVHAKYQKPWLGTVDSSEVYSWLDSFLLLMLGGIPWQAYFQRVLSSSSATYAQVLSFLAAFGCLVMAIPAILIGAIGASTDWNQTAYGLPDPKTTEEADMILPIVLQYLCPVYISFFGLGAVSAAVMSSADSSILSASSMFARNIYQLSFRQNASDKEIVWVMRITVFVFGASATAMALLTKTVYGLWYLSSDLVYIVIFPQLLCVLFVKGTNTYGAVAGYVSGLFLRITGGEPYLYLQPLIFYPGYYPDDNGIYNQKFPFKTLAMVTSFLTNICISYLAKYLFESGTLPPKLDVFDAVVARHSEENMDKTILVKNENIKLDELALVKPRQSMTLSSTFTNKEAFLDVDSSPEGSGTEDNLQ
# ALR inh – human ALR oxidase inhibition via reduced H2O2. P55789. purified ALR, DTT oxidation, H2O2 HRP-luminol luminescence. inhibition, % (no concentration beside the values). actives 3.8% (n = 290,000). AID 485317;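 active means mean replicate inhibition above about 79%, with every replicate also reaching it, limit read from the data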
# CHT block – human CHT choline transport inhibition | Q9GZV3 | CHT-expressing cells, membrane potential dye, choline response; active compounds read low | B-score at 10 µM | actives 0.86% (n = 310,000);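 active means B-score over 3 SD under the library average, and starting fluorescence ratio not unusually high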;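 further: choline stimulus applied at its EC90 after an EC20 pre-addition; B-score computed on integrated fluorescence ratio after choline addition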
# AI-2 QS mod – modulates the Vibrio harveyi AI-2 quorum sensing system | activity change, % at 7.5 µM | Vibrio harveyi JMH597 AI-2 luminescence/OD600 ratio, 9 h; active compounds read low; strain lacks LuxN and CqsS sensors; 0 = neutral-control median | actives 0.4% (n = 300,000) | AID 2094; in the data active means activity change below about -75%, passing the limit was not always enough;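 further: luminescence divided by OD600 gain over 9 h not by final OD600 alone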
# PREPL inh – inhibitors of human prolyl oligopeptidase-like enzyme PREPL; AID 2751; Q4J6C6; inhibition, % at 5.96 µM; actives 0.68% (n = 320,000); recombinant PREPL, fluorescence polarization activity-based probe; in the data active means inhibition above about 43%;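 further: 0% = enzyme with DMSO and 100% = wells lacking enzyme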
# * marks the source's active call; other numbers are inactive results; i = inactive; u = inconclusive; x = not tested or not shown.
SMILES,CHT allo act,ALR inh,CHT block,AI-2 QS mod,PREPL inh
c1ccc(Oc2nc(N3CCOCC3)nc(N3CCOCC3)n2)cc1,i,88*,i,-4,5
COc1cc(/C=C/c2ccc(O)cc2)cc(OC)c1,i,80*,i,35,3
COc1ccccc1C(=O)N1CCN=C1SC,i,-13,i,14,-1
Cc1cccc(C)c1NC(=O)COC(=O)c1cccc2c1C(=O)c1ccccc1C2=O,i,x,i,17,1
c1ccc2c(-c3csc(-c4ccncc4)n3)c[nH]c2c1,i,99*,i,7,20
CCCCCC(=O)N/N=C/c1ccc(N(C)C)cc1,i,90*,i,9,4
COc1ccc2[nH]c(C(=O)O)c(NS(=O)(=O)c3ccc(C)c(C)c3)c2c1,i,97*,i,18,3
COc1ccc(CNC(=O)C2CCN(S(=O)(=O)c3ccc4c(c3)N(C(C)=O)CCO4)CC2)cc1,i,-2,i,24,2
CC1CCN(Cc2c(C(=O)N/N=C/c3ccc(C(C)C)cc3)nnn2-c2nonc2N)CC1,6.4*,1,i,-2,12
O=[N+]([O-])c1ccc(-c2ccn[nH]2)o1,i,-18,i,-129*,2
c1cc(CNc2ccc(N3CCOCC3)cc2)ccn1,i,99*,i,17,22
Cc1ccnc(SCC(=O)c2cccs2)n1,i,24,i,2,3
CSCC(C)N1CCC(Oc2cccc(C(=O)NCc3ccccn3)c2)CC1 (centres undefined),i,-12,-17*,6,6
Cc1ccc(-n2c(SCC(=O)N3CCCC3)nc3c(c2=O)SCC3)cc1,i,87*,i,5,7
CCOc1ccc(N2C(=O)C3ON(c4ccccc4)C(c4cccs4)C3C2=O)cc1 (centres undefined),i,12,i,15,-2
CC(NC(=O)c1ccco1)C(=O)OCc1cccc(C(F)(F)F)c1 (centres undefined),x,-7,x,x,5
O=C(NNS(=O)(=O)c1ccc(C(=O)NC2CCCC2)cc1)c1ccncc1,i,99*,i,-3,-10
COc1ccc(-n2ncc3c(=O)n(CC(=O)Nc4ccc5c(c4)OCCO5)cnc32)cc1,i,x,i,23,-8
CCOC(=O)/C=C/S(=O)(=O)c1ccc(NC(C)=O)cc1,i,98*,-5.5*,u,2
CCNC(=O)NC(=O)CSc1ccc(S(=O)(=O)N2CCCCC2)cn1,x,4,x,x,23
COc1ccc2nc(Nc3ccccc3OC)sc2c1,i,99*,i,12,22
O=C(Cn1cnc2c(OCc3ccccc3)ncnc21)NCC1CCCO1 (centres undefined),x,x,x,x,6
Brc1ccccc1-c1nnc(SCc2nc3ccccc3s2)o1,i,96*,i,-65,-4
CN(CCCNC(=O)C1CCC(=O)N1Cc1ccccc1Cl)c1ccccc1 (centres undefined),i,98*,i,32,12
Cn1c(=O)c2cc(S(=O)(=O)NCCC(=O)Nc3ccc(Cl)cc3)ccc2n(C)c1=O,i,x,i,25,20
SMILES,CHT allo act,ALR inh,CHT block,AI-2 QS mod,PREPL inh
Cc1cc2c(c(=O)o1)C(CCC1CCCCC1)C(C#N)=C(N)O2 (centres undefined),i,97*,i,12,4
Nc1cccc(CCc2ccncc2)c1,i,90*,i,-1,7
CCCNc1cc(C)c(C#N)c2nc3ccccc3n12,i,-6,i,x,-11
Cc1nc2ccccn2c1C(=O)N/N=C/c1ccc([N+](=O)[O-])cc1,i,2,i,24,-2
O=C(O)c1ccc(-c2ccc(/C=C3\NC(=O)N(Cc4ccc(Cl)cc4)C3=O)o2)cc1Cl,x,x,x,20,x
CN(CC(=O)NCCN1CCN(c2ccccc2)CC1)S(=O)(=O)c1ccc2c(c1)CCC(=O)N2,i,98*,i,5,23
Cc1cccc(NC(=S)NNC(=O)c2ccc(O)cc2O)c1C,i,99*,i,5,-1
CCOc1c(Cl)cc(/C=N/NC(N)=S)cc1OC,i,-3,i,-9,-1
CN(Cc1ccccc1Cl)C(=O)CNC(=O)C12CC3CC(CC(C3)C1)C2,x,3,x,x,22
S=c1nc(-c2cccc(Br)c2)[nH][nH]1,i,99*,i,33,21
Cc1cc(=O)c(C(=O)O)nn1-c1ccccc1F,i,-23,i,10,10
CCn1nc(C(=O)NCCc2ccc3c(c2)OCCO3)c2ccccc2c1=O,x,-3,x,x,2
NC(=O)CC1C(=O)N(c2ccc(F)cc2)C(=O)N1NC(=O)CCc1ccccc1 (centres undefined),i,-25,i,17,7
COc1cc(SC#N)ccc1N=Cc1c(C)[nH]n(-c2ccc(C)cc2C)c1=O,i,99*,i,4,4
Cc1cccc(C(=O)OC(C)C(=O)N2CCc3ccccc3C2)c1C (centres undefined),x,0,x,x,-50
CN1c2ccccc2C(O)=C(C(=S)Nc2ccc(Cl)cc2)S1(=O)=O,i,x,i,11,2
COc1cccc(N2CCN(C3CC(=O)N(c4ccc(F)c(Cl)c4)C3=O)CC2)c1 (centres undefined),i,32,i,-4,2
N#CNC(=Nc1cccc(C(F)(F)F)c1)SCc1ccc(C(=O)O)cc1,i,99*,i,5,-6
CC1CCN(C(=O)CSc2nnc3ccc(-c4cccnc4)nn23)CC1,i,1,i,28,-5
COc1ccc(CCNC(=O)COC(=O)CCC(=O)c2ccc(F)cc2)cc1,i,85*,i,22,-11
O=C(c1ccc(F)c(S(=O)(=O)N2CCOCC2)c1)N1CCN(c2ccc(F)cc2)CC1,x,16,x,x,30
O=C(COC(=O)c1c[nH]c(=O)[nH]c1=O)Nc1ccccc1,i,1,i,7,-1
S=C(NCCN1CCOCC1)N/N=C/c1cccs1,i,9,i,13,1
CCN1/C(=C/c2ccc3ccccc3[n+]2CCCS(=O)(=O)[O-])C=Cc2cc(C)ccc21,i,17,i,10,x
CC1CCCCC1NC(=O)CN(C)S(=O)(=O)c1ccc2c(c1)c(=O)n(C)c(=O)n2C (centres undefined),i,-13,i,13,1
SMILES,CHT allo act,ALR inh,CHT block,AI-2 QS mod,PREPL inh
Cc1cccc(N2CC(C(=O)Nc3ccc(N4CCOCC4)cc3)CC2=O)c1C (centres undefined),x,19,x,x,11
O=C(CNc1ccc2c(c1)OCO2)N/N=C\c1ccccc1Cl,i,-4,i,2,50*
CCN1C(=O)N[C@@H](c2cccc(C(F)(F)F)c2)C(C(=O)OC)=C1C,i,-7,i,24,12
C=CCc1cccc(CNc2nc3ccccc3n2C(C)C)c1O,i,17,i,23,13
O=C(Cn1c(C(F)(F)F)nc2ccccc21)c1ccc(Br)cc1,i,-4,i,17,-8
Cn1cnnc1SCC(=O)c1ccc2c(c1)NC(=O)CO2,x,28,x,x,2
